# The panel holds about 79,000 compounds, 15% with a hit somewhere; the sample as a whole holds those more often. Values without a mark were called inactive. The source made the active and inactive calls. Cut-off read from the data, not from the text of the source: active = growth inhibition above about 70%; inactive = the rest.
# How the values were obtained:
# [1] = NCI Yeast Anticancer Drug Screen. Data for the rad52 strain (AID 147);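 note: 0% = growth of vehicle-treated control cultures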; conditions: S. cerevisiae rad52 mutant growth inhibition, active compounds read high
# Method in brief: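 Inhibition of yeast growth, referenced to vehicle controls, was the measured output for a strain with defective DNA damage repair.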
# [2] = NCI Yeast Anticancer Drug Screen. Data for the wt1 strain (AID 149);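 note: 0% = growth of vehicle-treated wt1 cultures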; conditions: S. cerevisiae wt1 strain (SPY 50644) growth inhibition, active compounds read high
# Method in brief: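 Vehicle-normalised growth inhibition; strain wt1; compound exposure.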
# [3] = NCI Yeast Anticancer Drug Screen. Data for the rad50EPP+ strain (AID 151);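 note: 0% = growth of vehicle-treated control cultures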; conditions: S. cerevisiae rad50 mutant strain, active compounds read high
# Method in brief: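 Genetically defined yeast (rad50EPP+, DNA damage repair alteration) is grown with compound, and inhibition of growth is expressed relative to vehicle-treated controls.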
# [4] = NCI Yeast Anticancer Drug Screen. Data for the mgt1 strain (AID 153); conditions: S. cerevisiae mgt1 mutant growth inhibition, active compounds read high
# Method in brief: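 In the mgt1 strain, test compounds were added and growth inhibition was determined relative to vehicle-treated controls.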
# [5] = NCI Yeast Anticancer Drug Screen. Data for the rad50 strain (AID 155);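 note: 0% = growth of vehicle-only cultures of the same strain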; conditions: S. cerevisiae rad50 strain growth inhibition, active compounds read high
# Method in brief: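 A DNA repair-deficient yeast mutant serves as the test organism; compound-induced growth inhibition is calculated against vehicle-treated cells.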
# [6] = NCI Yeast Anticancer Drug Screen. Data for the mec2-1 strain (AID 157); conditions: S. cerevisiae mec2-1 strain, active compounds read high
# Method in brief: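 Each compound was tested on mec2-1 yeast, a strain altered in DNA damage repair or cell cycle control. Growth inhibition is reported relative to vehicle.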
# [7] = NCI Yeast Anticancer Drug Screen. Data for the rad14 strain (AID 159);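 note: 0% = growth of vehicle-treated control cultures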; conditions: S. cerevisiae rad14 strain growth inhibition, active compounds read high
# Method in brief: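 Vehicle-treated cultures served as the baseline for growth inhibition of a DNA repair-mutant yeast strain exposed to each compound.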
# [8] = NCI Yeast Anticancer Drug Screen. Data for the sgs1 mgt1 strain (AID 161);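 note: 0% = growth of cultures given vehicle only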; conditions: S. cerevisiae sgs1 mgt1 strain, active compounds read high
# Method in brief: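 Mutant yeast exposed to compound; growth scored against vehicle-only wells.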
# [9] = NCI Yeast Anticancer Drug Screen. Data for the CLN2oe strain (AID 163);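 note: 0% = growth of vehicle-only control cultures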; conditions: S. cerevisiae CLN2oe strain, active compounds read high
# Method in brief: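 First, the altered yeast strain was treated with each compound; second, its growth was measured; finally, inhibition was derived by comparison with vehicle controls.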
# [10] = NCI Yeast Anticancer Drug Screen. Data for the cln2 rad14 strain (AID 165);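 note: 0% = growth equal to vehicle treated cultures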; conditions: S. cerevisiae cln2 rad14 strain, active compounds read high
# Method in brief: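 Test compounds were added to cln2 rad14 yeast cultures; inhibition of growth was then determined by comparison with vehicle treatment.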
# [11] = NCI Yeast Anticancer Drug Screen. Data for the bub3 strain (AID 167); conditions: S. cerevisiae bub3 mutant strain, active compounds read high
# Method in brief: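 Inhibition values come from growth of compound-treated mutant yeast normalised to vehicle-treated controls.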
# [12] = NCI Yeast Anticancer Drug Screen. Data for the wt2 strain (AID 169);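 note: 0% = growth of vehicle-treated yeast cultures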; conditions: S. cerevisiae wt2 strain growth inhibition, active compounds read high
# Method in brief: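 The panel's yeast strains carry defined changes in DNA repair or cell cycle genes. Each strain is grown with compound, and growth loss is scored relative to vehicle.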
# [13] = NCI Yeast Anticancer Drug Screen. Data for the mlh1 strain (AID 171);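 note: 0% = growth of vehicle-treated control cultures of the same strain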; conditions: S. cerevisiae mlh1 strain growth inhibition, active compounds read high
# Method in brief: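 Inhibition values reflect reduced yeast growth in the presence of compound, referenced to vehicle controls, using a strain chosen for its alteration in DNA repair or cell cycle control.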
# [14] = NCI Yeast Anticancer Drug Screen. Data for the sgs1 strain (AID 173);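 note: 0% = growth of vehicle-only control cultures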; conditions: S. cerevisiae sgs1 mutant, active compounds read high
# Method in brief: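 Vehicle-treated cultures served as reference for growth inhibition of a yeast strain altered in DNA damage repair or cell cycle control after compound exposure.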
# [15] = NCI Yeast Anticancer Drug Screen. Data for the mlh1 rad18 strain (AID 175); conditions: S. cerevisiae mlh1 rad18 strain growth inhibition, active compounds read high
# Method in brief: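 Inhibition values reflect reduced growth of mutant yeast versus vehicle-treated controls following compound exposure; the mutations affect DNA damage repair.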
# [16] = NCI Yeast Anticancer Drug Screen. Data for the rad18 strain (AID 177); conditions: S. cerevisiae rad18 mutant growth inhibition, active compounds read high
# Method in brief: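 Steps: expose repair-mutant yeast to compound; measure growth; express as inhibition relative to vehicle control.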
# [17] = at 5.0 µM (retest, dose inferred, filed as 0.5)
# [18] = at 50.0 µM (retest, dose inferred, filed as 5.0)
compound,measurement,setting,value
NC(=S)N/N=C\c1nccc2ccccc12,growth inhibition,[1]; at 1.2 µM,-10%
same,growth inhibition,[1]; at 3.7 µM,-3%
same,growth inhibition,[1]; at 11.0 µM,40%
same,growth inhibition,[1]; at 33.0 µM,95% (active)
same,growth inhibition,[1]; at 100.0 µM,99% (active)
same,growth inhibition,[2]; at 1.2 µM,-6%
same,growth inhibition,[2]; at 3.7 µM,-7%
same,growth inhibition,[2]; at 11.0 µM,16%
same,growth inhibition,[2]; at 33.0 µM,76% (active)
same,growth inhibition,[2]; at 100.0 µM,99% (active)
same,growth inhibition,[3]; at 1.2 µM,1%
same,growth inhibition,[3]; at 3.7 µM,-1%
same,growth inhibition,[3]; at 11.0 µM,-16%
same,growth inhibition,[3]; at 33.0 µM,27%
same,growth inhibition,[3]; at 100.0 µM,97% (active)
same,growth inhibition,[4]; at 1.2 µM,-2%
same,growth inhibition,[4]; at 3.7 µM,-6%
same,growth inhibition,[4]; at 11.0 µM,21%
same,growth inhibition,[4]; at 33.0 µM,97% (active)
same,growth inhibition,[4]; at 100.0 µM,99% (active)
same,growth inhibition,[5]; at 1.2 µM,-5%
same,growth inhibition,[5]; at 3.7 µM,-3%
same,growth inhibition,[5]; [17],-151%
same,growth inhibition,[5]; at 11.0 µM,46%
same,growth inhibition,[5]; at 33.0 µM,97% (active)
same,growth inhibition,[5]; [18],96% (active)
same,growth inhibition,[5]; at 50.0 µM,99% (active)
same,growth inhibition,[5]; at 100.0 µM,97% (active)
same,growth inhibition,[6]; at 1.2 µM,4%
same,growth inhibition,[6]; at 3.7 µM,46%
same,growth inhibition,[6]; [17],50%
same,growth inhibition,[6]; at 11.0 µM,97% (active)
same,growth inhibition,[6]; at 33.0 µM,99% (active)
same,growth inhibition,[6]; [18],98% (active)
same,growth inhibition,[6]; at 50.0 µM,99.5% (active)
same,growth inhibition,[6]; at 100.0 µM,99% (active)
same,growth inhibition,[7]; at 1.2 µM,-3%
same,growth inhibition,[7]; at 3.7 µM,4%
same,growth inhibition,[7]; at 11.0 µM,51%
same,growth inhibition,[7]; at 33.0 µM,98% (active)
same,growth inhibition,[7]; at 100.0 µM,99% (active)
same,growth inhibition,[8]; [17],-64%
same,growth inhibition,[8]; [18],98% (active)
same,growth inhibition,[8]; at 50.0 µM,99% (active)
same,growth inhibition,[9]; at 1.2 µM,0%
same,growth inhibition,[9]; at 3.7 µM,-11%
same,growth inhibition,[9]; at 11.0 µM,35%
same,growth inhibition,[9]; at 33.0 µM,96% (active)
same,growth inhibition,[9]; at 100.0 µM,99% (active)
same,growth inhibition,[10]; [17],-99%
same,growth inhibition,[10]; [18],97% (active)
same,growth inhibition,[10]; at 50.0 µM,97.5% (active)
same,growth inhibition,[11]; at 1.2 µM,-9%
same,growth inhibition,[11]; at 3.7 µM,-15%
same,growth inhibition,[11]; [17],-107%
same,growth inhibition,[11]; at 11.0 µM,26%
same,growth inhibition,[11]; at 33.0 µM,96% (active)
same,growth inhibition,[11]; [18],97% (active)
same,growth inhibition,[11]; at 50.0 µM,99.2% (active)
same,growth inhibition,[11]; at 100.0 µM,97% (active)
same,growth inhibition,[12]; at 1.2 µM,-5%
same,growth inhibition,[12]; at 3.7 µM,-4%
same,growth inhibition,[12]; at 11.0 µM,14%
same,growth inhibition,[12]; at 33.0 µM,97% (active)
same,growth inhibition,[12]; at 100.0 µM,99% (active)
same,growth inhibition,[13]; at 1.2 µM,3%
same,growth inhibition,[13]; at 3.7 µM,-9%
same,growth inhibition,[13]; at 11.0 µM,34%
same,growth inhibition,[13]; at 33.0 µM,97% (active)
same,growth inhibition,[13]; at 100.0 µM,99% (active)
same,growth inhibition,[14]; at 1.2 µM,-3%
same,growth inhibition,[14]; at 3.7 µM,6%
same,growth inhibition,[14]; at 11.0 µM,50%
same,growth inhibition,[14]; at 33.0 µM,99% (active)
same,growth inhibition,[14]; at 100.0 µM,99% (active)
same,growth inhibition,[15]; [17],-135%
same,growth inhibition,[15]; [18],96% (active)
same,growth inhibition,[15]; at 50.0 µM,98.4% (active)
same,growth inhibition,[16]; at 1.2 µM,-1%
same,growth inhibition,[16]; at 3.7 µM,3%
same,growth inhibition,[16]; at 11.0 µM,39%
same,growth inhibition,[16]; at 33.0 µM,97% (active)
same,growth inhibition,[16]; at 100.0 µM,99% (active)
CSC1=NNC(SC)=NN1,growth inhibition,[1]; at 1.2 µM,-13%
same,growth inhibition,[1]; at 3.7 µM,-5%
same,growth inhibition,[1]; at 11.0 µM,3%
same,growth inhibition,[1]; at 33.0 µM,70% (active)
same,growth inhibition,[1]; at 100.0 µM,98% (active)
same,growth inhibition,[2]; at 1.2 µM,-7%
same,growth inhibition,[2]; at 3.7 µM,-9%
same,growth inhibition,[2]; at 11.0 µM,-6%
same,growth inhibition,[2]; at 33.0 µM,51%
same,growth inhibition,[2]; at 100.0 µM,99% (active)
same,growth inhibition,[3]; at 1.2 µM,-4%
same,growth inhibition,[3]; at 3.7 µM,-9%
same,growth inhibition,[3]; at 11.0 µM,0%
same,growth inhibition,[3]; at 33.0 µM,55%
same,growth inhibition,[3]; at 100.0 µM,98% (active)
same,growth inhibition,[4]; at 1.2 µM,12%
same,growth inhibition,[4]; at 3.7 µM,14%
same,growth inhibition,[4]; at 11.0 µM,12%
same,growth inhibition,[4]; at 33.0 µM,83% (active)
same,growth inhibition,[4]; at 100.0 µM,99% (active)
same,growth inhibition,[5]; at 1.2 µM,-4%
same,growth inhibition,[5]; at 3.7 µM,0%
same,growth inhibition,[5]; [17],49%
same,growth inhibition,[5]; at 11.0 µM,15%
same,growth inhibition,[5]; at 33.0 µM,66%
same,growth inhibition,[5]; [18],41%
same,growth inhibition,[5]; at 50.0 µM,59.9%
same,growth inhibition,[5]; at 100.0 µM,97% (active)
same,growth inhibition,[6]; at 1.2 µM,-4%
same,growth inhibition,[6]; at 3.7 µM,-22%

# — PubChem BioAssay (NCI)
